Measurements reported in PubChem BioAssay (NCATS).
Results filed as inconclusive are left out. A call without a number means that no potency is given here. Activity calls are given as the source filed them. Unless noted, the call rests on the fitted dose curve; in most records, active means well fitted curve in the direction sought with a large enough effect; inconclusive means small, poorly fitted or top-dose-only effect, or another doubt; inactive means no such curve, though single readings can be large; an effect the other way counts as inactive or inconclusive.

Columns and labels:
[1] = MultiTox-Fluor Cytotoxicity Assay - LYMP1-001 - Dead Cells (AID 946); further: potency means the concentration at half of the fitted maximal effect
In short: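 Seed 2500 LYMP1-001 cells/well, incubate 5 hr at 37 C; add compound, 16 hr at 37 C; add MultiTox-Fluor reagent, 60 min RT; read dead-cell fluorescence Ex/Em=485/520. Normalize to DMSO and 15 uM tetraoctylammonium bromide.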

[2] = MultiTox-Fluor Cytotoxicity Assay - LYMP1-001 - Live Cells (AID 947); further: potency means the concentration at half of the fitted maximal effect
[3] = Cell Viability - LYMP1-002 - Assay at 16 hr (AID 948); further: potency means the concentration at half of the fitted maximal effect
In short: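 In this qHTS, lymphoblastoid LYMP1-002 cells (human) receive compounds for 16 hr at 37 C. Viability is taken from CellTiter-Glo ATP luminescence, and AC50 derives from standard Hill fits.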

[4] = MultiTox-Fluor Cytotoxicity Assay - LYMP1-003 - Dead Cells (AID 961); further: nearly all actives have a fitted effect of over 70% in size; further: potency means the concentration at half of the fitted maximal effect
In short: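 LYMP1-003 lymphoblastoid, 2500 cells/well, 5 hr settle then 16 hr cpd at 37 C; MultiTox-Fluor reagent 60 min RT; Ex/Em 485/520 dead-cell signal; norm. DMSO = 0%, 15 uM tetraoctylammonium bromide = 100%; Hill AC50.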

[5] = MultiTox-Fluor Cytotoxicity Assay - LYMP1-003 - Live Cells (AID 962);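 further: cells exposed to compound for 16 hours at 37 °C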; further: potency means the concentration at half of the fitted maximal effect
In short: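 Live-cell protease activity (GF-AFC substrate, 405/510 nm, 60 min at room temperature) after 16 h, 37 C compound exposure of human lymphoblastoid LYMP1-003 cells; concentration-response fitted to the Hill equation for AC50.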

[6] = Cell Viability - LYMP1-003 - Assay at 24 hr (AID 963); further: potency means the concentration at half of the fitted maximal effect
In short: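 Concentration-response qHTS: ATP loss measured by CellTiter-Glo luminescence after 24 h compound exposure at 37 C. Cells were LYMP1-003 human lymphoblastoid, 2500 per well. AC50 derived via standard Hill equation modeling.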

[7] = Cell Viability - LYMP1-003 - Assay at 40 hr (AID 964); further: nearly all actives have a fitted effect of over 60% in size; further: potency means the concentration at half of the fitted maximal effect
In short: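 Viability is taken as cellular ATP, read by CellTiter-Glo luminescence after 40 h of compound exposure at 37 C. Cells: human lymphoblastoid line LYMP1-003 at 2500/well; AC50 values derived by Hill-equation fitting of concentration-response data.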

[8] = Cell Viability - LYMP2-003 (AID 965);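 further: cells exposed to compounds for 24 h before reading; nearly all actives have a fitted effect of over 50% in size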; further: potency means the concentration at half of the fitted maximal effect
In short: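 qHTS, human lymphoblastoid line, 2500 cells/well, complete medium. 24 h drug, 37 C. ATP-based luminescent readout; Hill-fit AC50.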

[9] = Cell Viability - LYMP2-004 (AID 966); further: nearly all actives have a fitted effect of over 65% in size; further: potency means the concentration at half of the fitted maximal effect
In short: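 AC50 values come from Hill modelling of concentration-dependent loss of intracellular ATP, measured by CellTiter-Glo luminescence. Human LYMP2-004 lymphoblastoid cells (2500/well) were exposed to compound for 24 h at 37 C.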

[10] = Cell Viability - LYMP2-009 (AID 968); further: nearly all actives have a fitted effect of over 55% in size; further: potency means the concentration at half of the fitted maximal effect
[11] = Cell Viability - LYMP2-011 (AID 969); further: nearly all actives have a fitted effect of over 60% in size; further: potency means the concentration at half of the fitted maximal effect
In short: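 Cytotoxicity qHTS with ATP content as read-out: lymphoblastoid cells (2500/well) exposed to compound for 24 h at 37 C, then luciferase luminescence measured. Concentration-response data fitted with the standard Hill equation to give AC50.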

[12] = Cell Viability - LYMP2-015 (AID 971); further: nearly all actives have a fitted effect of over 55% in size; further: potency means the concentration at half of the fitted maximal effect
In short: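 Cytotoxicity readout: decrease in intracellular ATP (CellTiter-Glo luminescence) in 2500 LYMP2-015 lymphoblastoid cells/well after 24 h compound exposure at 37 C. Concentration-response data fitted with the standard Hill equation to give AC50.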

[13] = Cell Viability - LYMP2-017 (AID 972); further: nearly all actives have a fitted effect of over 55% in size; further: potency means the concentration at half of the fitted maximal effect
In short: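 CellTiter-Glo luminescence (cellular ATP, 30 min RT) measured cytotoxicity after 24 hr compound treatment at 37 C. Cells were a human lymphoblastoid line, LYMP2-017, plated at 2500/well and incubated 5 hr first; concentration-response fitted with Hill equation for AC50.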

[14] = Cell Viability - LYMP2-019 (AID 973); further: nearly all actives have a fitted effect of over 55% in size; further: potency means the concentration at half of the fitted maximal effect
In short: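 AC50 values come from Hill-equation fits of luminescent intracellular ATP (CellTiter-Glo, 30 min, room temperature) following 24 h compound exposure at 37 C. Cells: LYMP2-019 lymphoblastoid line, 2500 per well, in complete culture medium.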

[15] = MultiTox-Fluor Cytotoxicity Assay - LYMP1-002 - Live Cells (AID 955);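 further: cells exposed to compound for 16 hours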; further: potency means the concentration at half of the fitted maximal effect
In short: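 After 16 h compound exposure at 37 C, live LYMP1-002 lymphoblastoid cells (2500/well) were quantified by cleavage of cell-permeant GF-AFC substrate, read at 405/510 nm after 60 min. Concentration-response fitted with Hill equation for AC50.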

[16] = MultiTox-Fluor Cytotoxicity Assay - LYMP1-002 - Dead Cells (AID 960); further: nearly all actives have a fitted effect of over 60% in size; further: potency means the concentration at half of the fitted maximal effect
In short: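 Dead-cell fluorescence (Ex/Em 485/520) after 16 h compound exposure at 37 C of LYMP1-002 lymphoblastoid cells in complete medium; AC50 by Hill equation, with data scaled between DMSO and 15 uM tetraoctylammonium bromide.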

[17] = Cell Viability - LYMP2-005 (AID 967); further: potency means the concentration at half of the fitted maximal effect
In short: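 Luciferase-based ATP quantitation served as the viability measure in human lymphoblastoid LYMP2-005 cells exposed to test compounds for 24 h at 37 C in complete culture medium. Potency (AC50) was obtained by fitting concentration-response curves with the Hill equation.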

[18] = molecular target: Pyruvate kinase PKM (Homo sapiens) (UniProt P14618); assay: qHTS Assay for Activators of Human Muscle Pyruvate Kinase (AID 954; active means well fitted curve in the direction sought with a large enough effect, not every such curve was filed as active)
Chain of Pyruvate kinase PKM (Homo sapiens) (P14618 whole entry, looked up): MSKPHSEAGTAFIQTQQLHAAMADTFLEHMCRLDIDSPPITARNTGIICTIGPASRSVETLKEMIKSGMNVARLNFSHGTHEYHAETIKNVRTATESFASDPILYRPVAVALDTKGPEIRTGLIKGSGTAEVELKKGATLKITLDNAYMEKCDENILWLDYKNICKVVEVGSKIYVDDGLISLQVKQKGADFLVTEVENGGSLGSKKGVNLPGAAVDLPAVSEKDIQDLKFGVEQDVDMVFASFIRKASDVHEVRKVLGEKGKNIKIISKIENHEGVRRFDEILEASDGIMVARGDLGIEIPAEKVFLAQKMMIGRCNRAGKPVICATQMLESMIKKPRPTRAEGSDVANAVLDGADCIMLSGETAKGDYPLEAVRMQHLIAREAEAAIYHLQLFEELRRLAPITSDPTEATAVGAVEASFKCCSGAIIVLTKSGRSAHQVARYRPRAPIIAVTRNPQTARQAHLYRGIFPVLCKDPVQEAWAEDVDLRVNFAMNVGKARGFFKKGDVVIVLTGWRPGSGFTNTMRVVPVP
In short: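 PKM2, human, >95% pure, 0.1 nM; PEP 0.5 mM (Km), ADP 0.1 mM; 50 mM imidazole pH 7.2, 50 mM KCl, 0.01% Tween 20, 0.05% BSA; 1 h RT; luciferase luminescence readout.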

SMILES	Potency [1]	Potency [2]	Potency [3]	Potency [4]	Potency [5]	Potency [6]	Potency [7]	Potency [8]	Potency [9]	Potency [10]	Potency [11]	Potency [12]	Potency [13]	Potency [14]	Potency [15]	Potency [16]	Potency [17]	outcome [18]
COc1cc(/C=C/C(=O)CC(=O)/C=C/c2ccc(O)c(OC)c2)ccc1O	50.1 µM (active)	inactive	50.1 µM (active)	50.1 µM (active)	inactive	50.1 µM (active)	39.8 µM (active)	31.6 µM (active)	31.6 µM (active)	25.1 µM (active)	31.6 µM (active)	50.1 µM (active)	39.8 µM (active)	39.8 µM (active)	–	–	–	–
CCCCCCCCCCCCCCCCCC(=O)O	inactive	inactive	inactive	inactive	inactive	inactive	inactive	inactive	inactive	inactive	inactive	inactive	inactive	inactive	inactive	inactive	inactive	–
COC1=C(OC)C(=O)c2ccccc2C1=O	–	–	–	–	–	–	–	–	–	–	–	–	–	–	–	–	–	inactive
C#C[C@]1(O)CC[C@H]2[C@@H]3CCc4cc(O)ccc4[C@H]3CC[C@@]21C	–	inactive	inactive	–	inactive	inactive	–	inactive	inactive	inactive	inactive	inactive	inactive	inactive	inactive	–	–	–
CC1(C)S[C@@H]2[C@H](NC(=O)[C@H](N)c3ccccc3)C(=O)N2[C@H]1C(=O)O	inactive	inactive	inactive	inactive	inactive	inactive	inactive	inactive	inactive	inactive	inactive	inactive	inactive	inactive	inactive	inactive	inactive	–
CN1[C@@H]2CC[C@H]1CC(OC(c1ccccc1)c1ccccc1)C2 (stereo partly drawn)	–	–	–	–	–	–	–	–	–	–	–	–	–	–	–	–	–	inactive
O=C(c1cc(O)c(O)c([N+](=O)[O-])c1)c1ccccc1F	–	–	–	–	–	–	–	–	–	–	–	–	–	–	–	–	–	inactive
O=c1cc(-c2ccccc2)oc2ccccc12	inactive	inactive	inactive	inactive	inactive	inactive	inactive	inactive	inactive	inactive	inactive	inactive	inactive	inactive	inactive	inactive	inactive	–
O=C(O)/C=C\C(=O)O	inactive	inactive	inactive	inactive	inactive	inactive	inactive	inactive	inactive	inactive	inactive	inactive	inactive	inactive	inactive	inactive	inactive	–
CC(C)NCC(O)COc1cccc2ccccc12 (stereo not drawn)	inactive	inactive	inactive	inactive	inactive	inactive	inactive	inactive	inactive	–	inactive	inactive	inactive	inactive	inactive	–	inactive	–
O=C(O)c1cc(O)c(O)c(O)c1	inactive	–	inactive	inactive	inactive	inactive	–	–	–	inactive	inactive	inactive	inactive	inactive	inactive	–	inactive	–
Nc1nc2ccc([N+](=O)[O-])cc2s1	inactive	inactive	inactive	inactive	inactive	inactive	inactive	inactive	inactive	inactive	inactive	inactive	inactive	inactive	inactive	inactive	–	–
O=c1[nH]c2ccccc2n1CCCN1CCN(C(c2ccccc2)c2ccccc2)CC1	–	–	–	–	–	–	–	–	–	–	–	–	–	–	–	–	–	inactive
CN(C)c1ccc(C(=C2C=CC(=[N+](C)C)C=C2)c2ccccc2)cc1	0.501 µM (active)	1 µM (active)	1.58 µM (active)	2 µM (active)	2 µM (active)	2 µM (active)	0.631 µM (active)	0.501 µM (active)	0.316 µM (active)	0.398 µM (active)	0.316 µM (active)	0.316 µM (active)	0.501 µM (active)	0.501 µM (active)	1.58 µM (active)	1.58 µM (active)	0.501 µM (active)	–
Nc1ccc(O)c(C(=O)O)c1	inactive	inactive	inactive	inactive	inactive	inactive	inactive	inactive	inactive	inactive	inactive	inactive	inactive	inactive	inactive	inactive	inactive	–
c1ccc(-c2ccccn2)nc1	–	–	–	–	–	–	–	–	–	–	–	–	–	–	–	–	–	inactive
N=C1N=C(N)c2cc3ccccc3cc21	39.8 µM (active)	–	39.8 µM (active)	39.8 µM (active)	50.1 µM (active)	50.1 µM (active)	39.8 µM (active)	39.8 µM (active)	39.8 µM (active)	39.8 µM (active)	39.8 µM (active)	50.1 µM (active)	39.8 µM (active)	–	25.1 µM (active)	–	39.8 µM (active)	–

SMILES	Potency [1]	Potency [2]	Potency [3]	Potency [4]	Potency [5]	Potency [6]	Potency [7]	Potency [8]	Potency [9]	Potency [10]	Potency [11]	Potency [12]	Potency [13]	Potency [14]	Potency [15]	Potency [16]	Potency [17]	outcome [18]
S=c1[nH]c2ccccc2s1	inactive	inactive	inactive	inactive	inactive	inactive	inactive	inactive	inactive	inactive	inactive	inactive	inactive	inactive	inactive	inactive	inactive	–
COc1cc(CNC(=O)CCCC/C=C/C(C)C)ccc1O	inactive	inactive	inactive	inactive	inactive	inactive	–	inactive	inactive	inactive	inactive	inactive	inactive	inactive	inactive	–	inactive	–
CN(C)CCC(c1ccc(Cl)cc1)c1ccccn1 (stereo not drawn)	inactive	–	inactive	inactive	inactive	inactive	inactive	inactive	inactive	inactive	inactive	–	inactive	inactive	inactive	inactive	inactive	–
CN(C)c1ccc(N=NS(=O)(=O)O)cc1	inactive	inactive	inactive	inactive	inactive	inactive	inactive	inactive	inactive	inactive	inactive	inactive	inactive	inactive	inactive	inactive	inactive	–
CCCCCCCC/C=C\CCCCCCCC(=O)NCCO	–	–	–	–	–	–	–	–	–	–	–	–	–	–	–	–	–	inactive
CCCOC(=O)c1ccc(O)cc1	inactive	inactive	inactive	inactive	inactive	inactive	inactive	inactive	inactive	inactive	inactive	inactive	inactive	inactive	inactive	inactive	inactive	–
Nc1ccc([N+](=O)[O-])cc1O	inactive	inactive	inactive	inactive	inactive	inactive	inactive	inactive	inactive	inactive	inactive	inactive	inactive	inactive	inactive	inactive	inactive	–
c1ccc2sc(SSc3nc4ccccc4s3)nc2c1	inactive	inactive	inactive	inactive	inactive	inactive	inactive	inactive	inactive	inactive	inactive	inactive	inactive	inactive	inactive	inactive	inactive	–
NCCO	inactive	inactive	inactive	inactive	inactive	inactive	inactive	inactive	inactive	inactive	inactive	inactive	inactive	inactive	inactive	inactive	inactive	–
N#C/C(=C\c1ccc(O)c(O)c1)C(=O)c1ccc(O)c(O)c1	–	–	–	–	–	–	–	–	–	–	–	–	–	–	–	–	–	inactive
NCCNC(=O)c1ncsc1-c1cccc(F)c1	–	–	–	–	–	–	–	–	–	–	–	–	–	–	–	–	–	inactive
O=C1CN(/N=C/c2ccc([N+](=O)[O-])o2)C(=O)N1	inactive	–	inactive	inactive	–	–	–	inactive	–	–	–	–	–	–	inactive	inactive	inactive	–
Oc1ccccc1O	inactive	inactive	–	–	–	–	–	inactive	–	–	–	–	inactive	inactive	inactive	–	–	inactive
CN1CCC[C@H]1c1cccnc1	inactive	inactive	inactive	inactive	inactive	inactive	inactive	inactive	inactive	inactive	inactive	inactive	inactive	inactive	inactive	inactive	inactive	–
Nc1ccc(O)c([N+](=O)[O-])c1	inactive	inactive	inactive	inactive	inactive	inactive	–	inactive	inactive	inactive	inactive	–	inactive	–	inactive	–	inactive	–
c1cnc2c(c1)ccc1cccnc12	–	–	–	inactive	–	–	7.94 µM (active)	–	–	–	–	–	–	–	inactive	inactive	–	–
